Measured values from article PMC4666376, “Characterisation of aptamer–target interactions by branched selection and high-throughput sequencing of SELEX pools”.

The sequences below were run against PAI-1 wild type, active (human, UniProt P05121 24-402) (assay: branched SELEX with high-throughput sequencing; PAI-1 immobilised on monoclonal anti-PAI-1 antibody mAb-1; HBS (10 mM HEPES pH 7.4, 140 mM NaCl), 2 mM MgCl2, 2 mM CaCl2, 0.1% BSA; RNA pool 100 nM; PAI-1 captured on antibody-coated wells; 45 min; binding temperature not stated (PAI-1 capture at room temperature); high values mean tight binding). Settings: protein: recombinant; tags: N-terminal His6; structured_RNA; 2'-F pyrimidines.
Chain of PAI-1 wild type, active (P05121 24-402): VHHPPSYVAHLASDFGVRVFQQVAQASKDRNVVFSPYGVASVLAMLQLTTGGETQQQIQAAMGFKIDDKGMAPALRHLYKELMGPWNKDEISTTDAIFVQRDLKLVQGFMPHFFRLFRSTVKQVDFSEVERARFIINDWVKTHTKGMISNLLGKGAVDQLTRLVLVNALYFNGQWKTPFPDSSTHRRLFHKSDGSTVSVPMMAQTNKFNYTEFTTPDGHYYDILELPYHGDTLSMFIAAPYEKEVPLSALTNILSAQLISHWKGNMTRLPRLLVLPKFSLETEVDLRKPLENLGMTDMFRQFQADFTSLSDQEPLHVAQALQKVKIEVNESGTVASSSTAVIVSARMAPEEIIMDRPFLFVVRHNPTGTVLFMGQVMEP
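Also: Pool frequency after one selection round with this target divided by frequency before selection.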

Row | Sequence | binding signal
1 | GGGGCCACCAACGACAUUUAGCACCAGCUAACCGUACGCUCAACGCGUAGUUCGUUGAUAUAAAUAGUGCCCAUGGAUC | 5.48 enrichment factor
2 | GGGGCCACCAACGACAUUAACAACCCGUAGACGUCAUCGUCGAUCGCGUUAGUGUUGAUAUAAAUAGUGCCCAUGGAUC | 1.35 enrichment factor
3 | GGGGCCACCAACGACAUUUGCAAUUUAUGCAACCUUAGCGGAUUCGCUAGUUCGUUGAUAUAAAUAGUGCCCAUGGAUC | 3.88 enrichment factor
4 | GGGGCCACCAACGACAUUGAACCACGUAGGCUCGUUUCUGAGCCGAUCUCGAUGUUGAUAUAAAUAGUGCCCAUGGAUC | 2.66 enrichment factor
